The values below come from PubChem BioAssay (NCATS).

Records with an inconclusive call do not appear. Values without a mark were called inactive. Active and inactive are the calls of the source. Calls follow the shape of the dose curve; as a rule, active = well fitted cell-killing curve with a large enough effect; inconclusive = small, poorly fitted or top-dose-only effect, or effect the other way; inactive = flat fitted curve, though single readings scatter.
% is scaled to controls: 0 for no effect and ±100 for the full control effect; potency is read from the fitted curve at half-maximal effect.

The subject of this assay is CAOV3. Briefly: Primary qHTS to identify gynecologic anti-cancer compounds using libraries of approved drugs and bioactive compounds (AID 1345084). Also: nearly all actives have a fitted effect of over 55% in size. Particulars: Gynecologic cancer cell panel viability, ATPlite luminescence, 48 h; series mostly up to 57.5 µM; activity change, negative = cytotoxicity: at the top concentration. The text has this:
National Center for Advancing Translational Sciences [NCATS] Assay Overview: Chemotherapeutic drug responses vary from cancer to cancer and from patient to patient. These variations could be caused by a number of factors including patient genomic background, tumor mutations, tumor heterogeneity, and aspects of drug treatment. Chemotherapeutic drug resistance is also a common issue and can lead to ineffective treatment and patient death. Here we have profiled the cell killing effects of thousands of compounds to characterize the responses in three gynecological cancers, identify cancer-selective compounds, and understand the diversity of responses to these compounds from pan-cancer suppressors to single cell line selective compounds. In this assay, we screened a 7,914 compound drug library that included approved drug and bioactive compounds in six ovarian, three cervical, and […] placental cancer cell lines using the ATPlite assay for cell viability. […] The cervical cancer cell lines included HeLa, Ca Ski, and C-33 A. The placental cancer cell lines included JEG-3. HEK 293T cells were used as the control cell line to determine the selectivity index. ATPlite is a luminescence based assay reliant on the conversion of a luciferase substrate to light in the presence of ATP. As a cytotoxic compound will suppress growth and decrease the number of cells, the concentration of ATP will decrease, and less light signal will be detected in the well.
Assay Protocol Summary: 1,000 cells in 4 uL of media were dispensed into white, solid bottom 1536-well plates using a Multidrop Combi (Thermo Scientific). The Assay plates were incubated for 16 hours at 37 C with 5% CO2 in assay plates, followed by the addition of 23 nL of DMSO or drug dissolved in DMSO. Each compound was assayed in five concentrations (0.092, 0.46, 2.3, 11.5, and 57.5 uM), using the automated Wako 1536 Pin Tool workstation and incubated at 37 C with 5% CO2 48 hours. 4 uL of ATPlite, the ATP monitoring reagent, was then added to the each well of the assay plates using the Multidrop Combi reagent dispenser followed by incubation for 15 minutes at room temperature. The resulting luminescence was measured using the ViewLux plate reader.
(In qHTS, concentration-response curves come from the screen itself.)
For `CC(N[C@H]1C[C@H]1c1ccccc1)c1ccc2c(c1)OCCO2` (stereo not given in full), the “activity change, negative = cytotoxicity” value is 9.41%. As for `CC(Cc1ccc(O)cc1)NCC(O)c1cc(O)cc(O)c1` (stereo not given), the “activity change, negative = cytotoxicity” value was -4.83%. Turning to `Nc1ccc(Cl)cc1N`, the “activity change, negative = cytotoxicity” value is -12% [at 116 µM].

`Nc1ccc(N=Nc2ccccc2)cc1`: the Potency was 35.5 µM (active). In the case of `O=[N+]([O-])/N=C1\NCCN1Cc1ccc(Cl)nc1`, the “activity change, negative = cytotoxicity” value is 2.37%. Same read-out and setting: to `CS(=O)(=O)c1ccc(C(=O)C2C(=O)CCCC2=O)c([N+](=O)[O-])c1` belongs -2.31% [at 116 µM]; to `CC(C)(C)NC[C@H](O)c1ccc(O)cc1Cl`, 35.3%. For `Nc1ccc(Sc2ccc(N)cc2)cc1`, the “activity change, negative = cytotoxicity” value is -17% [at 116 µM]. Same read-out and setting: to `O=[N+]([O-])c1cc([N+](=O)[O-])c2ccccc2c1` belongs 3.44% [at 116 µM].

For `O=C(N[C@@H](COc1ccc2[nH]c(=O)[nH]c2c1)c1ccccc1)c1cccn(Cc2ccc(F)c(F)c2)c1=O`, the “activity change, negative = cytotoxicity” value is -43.2%. The same measure, in the same setting: to `CCC(=O)O[C@@H]1C=C2CCC3C(CCC4(C)C3CC[C@@H]4OC(=O)CC)C2CC1` (stereo not given in full) belongs 7.39%; to `O=C(N[C@H]1CN2CCC1CC2)c1ccc(Cl)cc1`, 19%.

On to `c1cc2ccc3cccc4ccc(c1)c2c34`, for which the “activity change, negative = cytotoxicity” value was 0% [at 116 µM]. On the same count and under the same terms, to `O=C(O)c1cc(Oc2ccc(C(F)(F)F)cc2Cl)ccc1[N+](=O)[O-]` belongs 0.0653%. Same read-out and setting: to `C1CCC(NC2CCCCC2)CC1` belongs 2.95%. On to `O=C(O)CCCOc1ccc(Cl)cc1Cl`, for which the “activity change, negative = cytotoxicity” value was -0.546% [at 116 µM]. Consider `COc1ccc(N(C(=O)Oc2c(C)cccc2C)c2ccnc(Nc3ccc(N4CCN(C)CC4)cc3)n2)c(OC)c1`, for which the “activity change, negative = cytotoxicity” value is 0.235%. Regarding `COCCOCCO`, the “activity change, negative = cytotoxicity” value was 0% [at 116 µM]. Still for that read-out and setting: for `O=C(O)C(Cl)Cl` the value was 2.59%; for `CCCCC(CC)COC(=O)c1ccccc1C(=O)OCC(CC)CCCC` (stereo not given), 2.48% [at 116 µM]; for `O=C(NCC1CCOCC1)c1cnc(Nc2ccc(Cl)cc2Cl)nc1C(F)(F)F`, -1.47%. Regarding `O=[N+]([O-])c1c2ccccc2cc2ccccc12`, the “activity change, negative = cytotoxicity” value was 0% [at 116 µM]. The same measure, in the same setting: for `CC(C)(C)C(O)C(Oc1ccc(Cl)cc1)n1cncn1` (stereo not given) the value was -0.323% [at 116 µM]. In the case of `CC[N+]1(CCOC(=O)C(O)(c2ccccc2)c2ccccc2)CCCCC1`, the “activity change, negative = cytotoxicity” value is 24.6%. With `CC1(N2CCC(n3c([C@@H]4CCCNC4)nc4ccccc43)CC2)CCCCCCC1`, the Potency is 8.91 µM (active). For `Cc1ccccc1-n1c(Cn2cnc3c(N)ncnc32)nc2cccc(C)c2c1=O`, the “activity change, negative = cytotoxicity” value is -1.67%.

For the compound `CC1=C(C(=O)O)N2C(=O)[C@@H](N)[C@H]2SC1`, the “activity change, negative = cytotoxicity” value was 6.82% [at 25.3 µM].

With `CCO/N=C(\CC)C1=C(O)CC(c2c(C)cc(C)cc2C)CC1=O` (stereo not given), the “activity change, negative = cytotoxicity” value was 1.28% [at 116 µM]. On the same count and under the same terms, to `COC(C)(C)CCCC(C)C/C=C/C(C)=C/C(=O)OC(C)C` (stereo not given) belongs -0.0184%; to `Nc1c(Cl)c(Cl)c(Cl)c(Cl)c1Cl`, 15.2% [at 116 µM]; to `CCOP(=O)(NC(C)C)Oc1ccc(SC)c(C)c1` (stereo not given), 6.48% [at 116 µM].

On to `CCCCCCCCc1ccc(O)cc1`, for which the “activity change, negative = cytotoxicity” value was -20.8% [at 116 µM].

For the compound `O=C(O)CNC(=O)c1c(O)c2ccccc2n(Cc2ccccc2)c1=O`, the “activity change, negative = cytotoxicity” value was -3.47%. Regarding `Cc1cc(O)ccc1Cl`, the “activity change, negative = cytotoxicity” value is -4.32%. Same read-out and setting: to `CC(C)NCC(O)c1ccc([N+](=O)[O-])cc1` (stereo not given) belongs 5.04%. Same read-out and setting: for `CC(C)N(CCNC(=O)CN1CCCC1=O)C(C)C` the value was 7.12%.

Consider `CC(O)CN1CCN(CC(=O)[O-])CCN(CC(=O)[O-])CCN(CC(=O)[O-])CC1.[Gd+3]` (stereo not given), for which the “activity change, negative = cytotoxicity” value is 3.01%. Same read-out and setting: to `O=[N+]([O-])c1ccc([As](=O)(O)O)cc1` belongs -8.9%; to `CC1(C)CC/C(=C/c2ccc(Cl)cc2)C1(O)Cn1cncn1` (stereo not given), -4.25% [at 116 µM].

Take `CCCCCCCCCCCCCCCC[N+](C)(C)C`: the Potency was 8.91 µM (active).
